Source: PubChem BioAssay
DT40 TDP1 no CPT – qHTS for Inhibitors of human tyrosyl-DNA phosphodiesterase 1 (TDP1): qHTS in cells in absence of CPT | DT40 Tdp1-/- hTDP1 cells, no CPT, ATP luminescence, 48 h | Potency, µM (highest dose often 46.2 µM), without a hit: at the top dose activity change, negative = growth inhibition, actives largely listed as inhibitors | hit rate 15% among 420,000 | AID 686978, 2013; further: potency means the concentration at half of the fitted maximal effect; nearly all actives have a fitted effect of over 55% in size
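DT40 Tdp1-/-;hTDP1 cells, no CPT (DMSO vehicle only), 400 cells/well; compounds pin-transferred; ≥48 hr, 37 °C; CellTiter-Glo 30 min RT dark, luminescence read.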
HT1080NT lethal – kills 2HG-producing HT-1080-NT fibrosarcoma cells; Potency, µM (highest dose often 46.1 µM), for inactives: top-dose activity, negative = less viability, actives largely listed as cytotoxic; hit rate 1.6% among 360,000; AID 686970; HT-1080-NT fibrosarcoma viability, CellTiter-Glo ATP luminescence, 48 h;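 further: NT is the 2HG producing partner of a matched IDH1 knockdown line; potency means the concentration at half of the fitted maximal effect; 0% = DMSO-treated cells and -100% = media-only wells without cells; nearly all actives have a fitted effect of over 55% in size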
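HT-1080-NT fibrosarcoma cells (2HG-overproducing), 750 cells/well in RPMI with 5% FBS, dosed after 2 h and incubated 48 h at 37C. CellTiter-Glo luminescence normalized to DMSO and no-cell wells; concentration-response curves fitted and classed.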
HT1080 IDH1KD tx – HT-1080 IDH1 knockdown cell toxicity (counter line) | HT-1080 IDH1 knockdown viability, ATP luminescence, 48 h | Potency, µM (highest dose often 46.1 µM), inactives show top-dose activity, negative = toxicity, actives largely listed as cytotoxic | hit rate 2% among 360,000;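 further: potency means the concentration at half of the fitted maximal effect; 0% = DMSO wells and -100% = cell-free medium wells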
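Using the IDH1-knockdown HT-1080 line run in the same batch and compound series as the NT line, viability after 48 h at 37 °C was determined by CellTiter-Glo luminescence and expressed as % activity.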
DT40 TDP1 CPT – DT40-hTDP1 cell growth loss with CPT; hit rate 12% among 420,000; chicken DT40 Tdp1-/-;hTDP1 cells + 20 nM CPT, ATP luminescence, 48 h; Potency, µM (doses to about 46.2 µM), without a hit: at the highest dose activity change, negative = growth inhibition, hits mostly inhibitors; further: potency means the concentration at half of the fitted maximal effect; nearly all actives have a fitted effect of over 55% in size
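Chicken DT40 Tdp1-/- cells complemented with human TDP1, 400 cells/well, exposed to compounds plus 20 nM camptothecin for at least 48 h at 37 C; viability read as ATP content by CellTiter-Glo luminescence.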
IL1B secr inh – inhibitors of inflammasome signaling (IL-1 beta secretion); activity change, % at 57.5 µM; hit rate 4.7% among 360,000; AID 743279; THP-1 LPS/ATP IL-1B secretion, AlphaLISA, 16 h; stronger effect = lower value; in the data active means activity change below about -50%; inconclusive means mostly about -30% to -49%
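THP-1 cells pretreated 1 hr with compounds (up to 57.5 uM final), then stimulated with LPS (250 ng/mL final) plus ATP (1.25 mM final); secreted IL-1B measured by AlphaLISA after 16 hr, decreased signal indicating inhibition.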
ELG1 DNA repair – ELG1-dependent DNA repair inhibition; HEK293T ELG1-luciferase reporter, luminescence, 16 h; DNA damage induced by 5-fluorouridine; Potency, µM (doses to about 46.1 µM), for the others: at the highest dose activity change, negative = inhibition, usual class: inhibitors; hit rate 2.3% among 330,000; AID 504467; further: potency means the concentration at half of the fitted maximal effect; nearly all actives have a fitted effect of over 55% in size
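In this reporter screen, reduction of luminescence relative to DMSO vehicle indicated activity. Compounds and 5-fluorouridine were added together to 2,000 cells per well, incubated for 16 hr at 37 °C, then developed with ONE-Glo.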
Numbers without * were called inactive. Hits are enriched below; roughly 19% of the tested compounds scored in any of these assays. Unless noted, the call rests on the fitted dose curve; in most records, active means well fitted curve in the direction sought with a large enough effect; inconclusive means small, poorly fitted or top-dose-only effect, or another doubt; inactive means no such curve, though single readings can be large; an effect the other way counts as inactive or inconclusive. Unless noted, on the % scale 0 is the no-effect control and ±100 the full control effect.

Results for CCOC(=O)c1csc(NC(=O)c2ccccc2)n1 ?
DT40 TDP1 no CPT: -22%; HT1080NT lethal: 12%; HT1080 IDH1KD tx: 1%; DT40 TDP1 CPT: -24%; IL1B secr inh: -4; ELG1 DNA repair: inconclusive

Results for Cc1ccc(-c2nn(-c3ccccc3)cc2CO)o1 ?
DT40 TDP1 no CPT: -6%; HT1080NT lethal: 9%; HT1080 IDH1KD tx: -2%; DT40 TDP1 CPT: 0%; IL1B secr inh: -9; ELG1 DNA repair: inconclusive

What do the screens show for `CN(Cc1ccc(OC(F)F)cc1)C(=O)/C=C/c1ccc(S(=O)(=O)N2CCOCC2)cc1`?
DT40 TDP1 no CPT: inconclusive; HT1080NT lethal: 2%; HT1080 IDH1KD tx: -3%; DT40 TDP1 CPT: 18µM*; IL1B secr inh: -66*; ELG1 DNA repair: 16µM*

Results for Cc1ccc(S(=O)(=O)N2CCCCC2)cc1NC(=O)c1nn(C)c(=O)c2ccccc12 ?
DT40 TDP1 no CPT: inconclusive; HT1080NT lethal: 7%; HT1080 IDH1KD tx: 9%; DT40 TDP1 CPT: inconclusive; IL1B secr inh: 37; ELG1 DNA repair: 1%

What do the screens show for `O=C(O)c1ccc(N2C(=O)/C(=C\c3ccccc3)N=C2c2ccccc2)cc1`?
DT40 TDP1 no CPT: -27%; HT1080NT lethal: 26%; HT1080 IDH1KD tx: 29%; DT40 TDP1 CPT: 11%; IL1B secr inh: -73*; ELG1 DNA repair: 2%

How did CN(CC(CC(=O)Nc1nncs1)c1ccccc1)S(=O)(=O)c1ccc(Br)cc1 (stereo unspecified) do in these assays?
DT40 TDP1 no CPT: inconclusive; HT1080NT lethal: -2%; HT1080 IDH1KD tx: 0%; DT40 TDP1 CPT: 16µM*; IL1B secr inh: 32; ELG1 DNA repair: inconclusive

How did CCOc1ccc(/C=N/NC(=O)c2c(C)n(C)c3ccc(OC)cc23)cc1 do in these assays?
DT40 TDP1 no CPT: 5.8µM*; HT1080NT lethal: inconclusive; HT1080 IDH1KD tx: inconclusive; DT40 TDP1 CPT: 5.2µM*; IL1B secr inh: 27; ELG1 DNA repair: inconclusive

Results for COc1cccc(/C=N/NC(=S)NC2CC3CCC2C3)c1OC (stereo unspecified) ?
DT40 TDP1 no CPT: 21µM*; HT1080NT lethal: 5%; HT1080 IDH1KD tx: -1%; DT40 TDP1 CPT: inconclusive; IL1B secr inh: 8; ELG1 DNA repair: inconclusive

What do the screens show for `CCN(CC(=O)Nc1ccc(NC(C)=O)cc1)C(=O)/C=C/c1cn(-c2ccccc2)nc1-c1ccc(C)cc1`?
DT40 TDP1 no CPT: 21µM*; HT1080NT lethal: -27%; HT1080 IDH1KD tx: -24%; DT40 TDP1 CPT: inconclusive; IL1B secr inh: inconclusive; ELG1 DNA repair: 8.2µM*

How did O=C1NC(c2cccc(OCc3ccccc3)c2)Nc2ccccc21 (stereo unspecified) do in these assays?
DT40 TDP1 no CPT: 1.2µM*; HT1080NT lethal: inconclusive; HT1080 IDH1KD tx: 0.58µM*; DT40 TDP1 CPT: 1.5µM*; IL1B secr inh: 26

What do the screens show for `CCCCN1C(=O)C(CC(=O)NCc2cccc3ccccc23)CC(C(=O)N(C)C)=C1C` (stereo unspecified)?
DT40 TDP1 no CPT: inconclusive; HT1080NT lethal: -1%; HT1080 IDH1KD tx: -8%; DT40 TDP1 CPT: -6%; IL1B secr inh: -6

What do the screens show for `CCC/C=C(\CCC)C(NS(=O)(=O)c1cccc2cccnc12)c1ccc(C(=O)OC)cc1` (stereo unspecified)?
DT40 TDP1 no CPT: 23µM*; HT1080NT lethal: -18%; HT1080 IDH1KD tx: inconclusive; DT40 TDP1 CPT: inconclusive; IL1B secr inh: -6; ELG1 DNA repair: 2%

How did O=C(O)CC(=O)Nc1cc(Cl)ccc1O do in these assays?
DT40 TDP1 no CPT: 4%; HT1080NT lethal: 10%; HT1080 IDH1KD tx: 20%; DT40 TDP1 CPT: -13%; IL1B secr inh: 9; ELG1 DNA repair: 7%

Results for COc1ccc(CN2C(=O)c3ccc(C(=O)O)cc3C2=O)cc1 ?
DT40 TDP1 no CPT: -3%; HT1080NT lethal: -2%; HT1080 IDH1KD tx: 4%; DT40 TDP1 CPT: -23%; IL1B secr inh: 8; ELG1 DNA repair: 7%

How did CC(C)NC[C@H](O)COc1ccc(CC(N)=O)cc1 do in these assays?
DT40 TDP1 no CPT: -12%; HT1080NT lethal: inconclusive; HT1080 IDH1KD tx: 8%; DT40 TDP1 CPT: -22%; IL1B secr inh: -19; ELG1 DNA repair: -2%

Results for CCOc1ccc(S(=O)(=O)c2ccc(C)cc2)c2c1no[n+]2[O-] ?
DT40 TDP1 no CPT: 18µM*; HT1080NT lethal: -4%; HT1080 IDH1KD tx: -10%; DT40 TDP1 CPT: 15µM*; IL1B secr inh: -1

Results for CC(C)CN(C(=O)COC(=O)CNC(=O)c1ccccc1)c1c(N)n(Cc2ccccc2)c(=O)[nH]c1=O ?
DT40 TDP1 no CPT: -17%; HT1080NT lethal: 4%; HT1080 IDH1KD tx: 12%; DT40 TDP1 CPT: 7%; IL1B secr inh: 8; ELG1 DNA repair: 16%

What do the screens show for `O=C(Nc1nc2c(s1)CCCC2)c1ccc(Br)s1`?
DT40 TDP1 no CPT: 29µM*; HT1080NT lethal: inconclusive; HT1080 IDH1KD tx: inconclusive; DT40 TDP1 CPT: 16µM*; IL1B secr inh: -93*; ELG1 DNA repair: inconclusive

What do the screens show for `Cc1cc2nc(CCN(Cc3cccnc3)C(=S)Nc3ccc(F)cc3)[nH]c2cc1C`?
DT40 TDP1 no CPT: inconclusive; HT1080NT lethal: inconclusive; HT1080 IDH1KD tx: -29%; DT40 TDP1 CPT: inconclusive; IL1B secr inh: inconclusive; ELG1 DNA repair: inconclusive

Results for C=CCNC(=S)NNC(=O)CCC(O)CCCCC (stereo unspecified) ?
DT40 TDP1 no CPT: 18µM*; HT1080NT lethal: -1%; HT1080 IDH1KD tx: 9%; DT40 TDP1 CPT: 15µM*; IL1B secr inh: 14; ELG1 DNA repair: 1%

Results for Cc1cc([N+](=O)[O-])nn1Cc1ccc(C(=O)N/N=C/c2ccc(O)cc2O)cc1 ?
DT40 TDP1 no CPT: inconclusive; HT1080NT lethal: inconclusive; HT1080 IDH1KD tx: 2.1µM*; DT40 TDP1 CPT: inconclusive; IL1B secr inh: 50; ELG1 DNA repair: -14%

What do the screens show for `Cc1cccc(N2C(=O)C(CC(=O)Nc3ccccc3)N(C3CCCCC3)C2=O)c1` (stereo unspecified)?
DT40 TDP1 no CPT: inconclusive; DT40 TDP1 CPT: -21%

What do the screens show for `Cc1c(CCO)sc[n+]1CC(=O)c1ccccc1`?
DT40 TDP1 no CPT: inconclusive; DT40 TDP1 CPT: 0.56µM*

What do the screens show for `CN(C)CCNc1ncnc2oc(-c3ccccc3)c(-c3ccccc3)c12`?
DT40 TDP1 no CPT: inconclusive; HT1080NT lethal: -6%; HT1080 IDH1KD tx: -3%; DT40 TDP1 CPT: inconclusive; IL1B secr inh: -70*; ELG1 DNA repair: -1%
